Laboratory results from ChEMBL document CHEMBL3988442, “University of Dundee, Small-Polar-MMV Screening Library” (2021).

Key:
[1] = target: T1, Aspartate--tRNA(Asp/Asn) ligase (Mycobacterium tuberculosis (strain ATCC 25618 / H37Rv)) (UniProt P9WFW3); test: Assay for Asp RNA synthetase-1 from Mycobacterium tuberculosis; assay type: functional; parameters: scale not given: direction of the effect not stated beside the values; settings: 30 µM; also: in the data most compounds retested in dose-response had high values
T1 sequence (whole entry): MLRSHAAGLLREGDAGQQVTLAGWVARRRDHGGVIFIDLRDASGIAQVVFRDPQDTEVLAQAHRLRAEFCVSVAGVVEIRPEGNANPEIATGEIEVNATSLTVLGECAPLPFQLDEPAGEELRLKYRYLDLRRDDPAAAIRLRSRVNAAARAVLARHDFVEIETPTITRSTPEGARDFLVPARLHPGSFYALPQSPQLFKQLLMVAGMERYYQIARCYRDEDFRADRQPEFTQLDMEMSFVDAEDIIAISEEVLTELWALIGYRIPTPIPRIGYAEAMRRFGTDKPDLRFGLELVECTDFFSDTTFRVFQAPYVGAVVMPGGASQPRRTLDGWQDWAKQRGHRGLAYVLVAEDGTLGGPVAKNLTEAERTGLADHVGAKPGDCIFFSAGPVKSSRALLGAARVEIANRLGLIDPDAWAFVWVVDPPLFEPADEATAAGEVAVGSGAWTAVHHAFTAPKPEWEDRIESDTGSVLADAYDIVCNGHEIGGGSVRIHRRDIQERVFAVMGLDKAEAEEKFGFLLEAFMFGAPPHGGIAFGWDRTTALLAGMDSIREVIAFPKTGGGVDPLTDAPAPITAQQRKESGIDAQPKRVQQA

[2] = target: Shiga toxin 2 (Escherichia coli O157:H7) (UniProt P09385+P09386); test: E. coli 0.157:H7 Shiga Toxin SOP - stx2 screening assay; assay type: functional; parameters: scale not given: direction of the effect not stated beside the values; settings: 30 µM

SMILES	Percent Effect [1] [%]	Percent Effect [2] [%]
CCc1n[nH]c(C2CN(CCc3cccs3)CCO2)n1 (configuration not stated)	-6.83	-38.7
CCc1nc(CCNC(=O)NC2CC2)sc1C	5.19	-0.181
Fc1cnc(N2CCC3(COCc4cnc(NCC5CC5)nc43)C2)nc1 (configuration not stated)	1.39	2.48
CCc1nc(C2CCCN(C(=O)c3ccc4c(c3)nnn4C)C2)no1 (configuration not stated)	4.32	-19.5
Cc1ncc2c(n1)CCCC2NC(=O)c1ccncc1 (configuration not stated)	2.71	-63.8
Cc1cccc(CN2CCc3nnc(CN4CCCC4=O)n3CC2)n1	-2.89	3.17
C=C(C)COCCNC(=O)C1CCCN1C(C)=O (configuration not stated)	-3.43	-6.8
O=C1CC2(CCN(c3nncs3)C2)CN1c1ccccc1 (configuration not stated)	2.1	-24.1
Cc1cc(CN(C)C(=O)C2CCCN(C(=O)c3ccc(Cl)cc3)C2)no1 (configuration not stated)	8.83	-26.7
COc1cnc(C2(O)CCN(C(=O)c3ccncc3)CC2)c(OC)n1	-2.63	-1.51
CN(CCn1nc2ccccn2c1=O)CC(=O)NC1CC1	-5.57	-5.23
O=C(N1CCCC1)N1CCc2ncnc(C3CCOC3)c2CC1 (configuration not stated)	-0.956	-10.8
CC(C)CC(=O)N1CCN(C(=O)N(C)C)CC2(CC(=O)N(C)C2)C1 (configuration not stated)	1.73	1.92
c1cc2c(cc1C1CCCN1Cc1nnnn1C1CC1)OCCO2 (configuration not stated)	-1.25	3.61
O=C1NCC2(CCCN(CCc3ccccc3)C2)Oc2ccccc21 (configuration not stated)	-2.1	-68.8
Cc1ccc(CCNC(=O)N2CCCC(Cc3nccn3C)C2)cn1 (configuration not stated)	-1.82	-13.3
Cc1cc(CN(Cc2cccs2)CC2CCCO2)no1 (configuration not stated)	1.32	12.5
O=C(c1c[nH]c(=O)c(Cl)c1)N1C[C@@H]2CC[C@H](C1)N(Cc1ccccc1)C2	-1.71	3.61
O=S(=O)(NCC1(O)CCOc2ccccc21)c1cccs1 (configuration not stated)	-0.546	-8.71
CC(=O)N1CCCN(C(=O)c2ccn(-c3cccc(Cl)c3)n2)CC1	3	5.49
O=C(CCc1cc2n(n1)CCCN(Cc1ccccc1F)C2)NC1CC1	-1.95	-4.17
O=C(c1cccc2[nH]ncc12)N1CCCC1c1noc(C2CC2)n1 (configuration not stated)	-4.54	0.232
CNc1cc(N2CCCC2CNCc2c[nH]nc2C(C)(C)C)ncn1 (configuration not stated)	1.25	-11.5
O=C(Cc1c[nH]c2ccccc12)N1CCN(C(=O)c2ccoc2)CC1	7.22	-16.5
COc1ccccc1NC(=O)NCC(O)(c1ccccc1)C1CC1 (configuration not stated)	-6.53	-12.2
COC(=O)CN1CC(c2nc(Cc3ccccc3)no2)C1	-4.57	-14.5

SMILES	Percent Effect [1] [%]	Percent Effect [2] [%]
c1cnnc(N2CCCC2CNCc2nc(-c3ccsc3)no2)c1 (configuration not stated)	-0.433	-0.726
C[S+]([O-])c1nncn1CC(=O)c1ccc2c(c1)CCO2 (configuration not stated)	3.29	-38.1
CCN1CC(C(=O)N2CCC(Oc3ccccc3Cl)CC2)CC1=O (configuration not stated)	2.64	-34.4
CCc1n[nH]c(C2CN(C(=O)c3cnc(C)s3)CCO2)n1 (configuration not stated)	-6	-8.48
CC(C)(C)n1cc(C(=O)N2CCCN(Cc3cccs3)CC2)cn1	-0.0333	35.3
CCc1nnc(CN2CCN(C(=O)c3cc4ccccc4[nH]3)CC2)o1	-2.68	8.5
Cn1ccnc1CN1CCN(CC(O)c2ccc(F)c(F)c2)CC1 (configuration not stated)	1.33	-1.4
CCc1nccn1C1CCCN(C(=O)c2cn3cccnc3n2)C1 (configuration not stated)	-1.08	5.72
CN(CCCc1cnn(C)c1)C(=O)C1CCOC1 (configuration not stated)	5.2	-36.5
O=C(CCn1ccccc1=O)Nc1ccc(I)cc1	8.05	-26.1
Cc1cccnc1CN(C)CC1(O)CCCN(CC2CCCCC2)C1=O (configuration not stated)	-0.871	2.24
COc1cc(C(=O)NC(CC(=O)O)c2cccs2)cc(Cl)c1OC (configuration not stated)	3.71	-19.3
COc1ccccc1N1CCC(CNCc2cccc(O)c2)C1 (configuration not stated)	2.22	-10.3
Fc1cccc(-c2nc(CN3CCn4c(nnc4C4CC4)C3)co2)c1	6.1	-39.6
CCc1n[nH]c(C2CN(C(=O)c3cnc[nH]3)CCO2)n1 (configuration not stated)	-1.76	27.7
CC(C)c1nnc2n1CCN(C(=O)c1ccnc(N(C)C)c1)C2	-5.48	-7.07
COCCN1CCC(NCc2cccnc2)C1 (configuration not stated)	4.4	15.8
CC(C)C(C(=O)N1CCCN(Cc2nccn2C)CC1)N1CCCC1 (configuration not stated)	-3.15	27
Cc1cnn(C2CCCN(C(=O)CCc3nccs3)C2)c1 (configuration not stated)	-2.71	20
Cc1cccc(CN2C(=O)CO[C@@H]3CN(CCO)C[C@H]32)c1	-4.77	2.07
CN(C)C(=O)N1CCN(C(=O)C(c2ccccc2F)N(C)C)CC1 (configuration not stated)	0.752	-3.65
O=C(NCCCN1CCOCC1)c1cc(-c2ccco2)[nH]n1	-0.98	-21.1
Cc1ccc(OCCNC(=O)C(C)n2cncn2)cc1 (configuration not stated)	4.54	4.25
CCc1nnc(CN(C)c2nc(C(C)C)nc3c2cnn3C)o1	5.74	-7.55
c1ccc(CN2CCCC(c3nccnc3-n3ccnc3)C2)cc1 (configuration not stated)	2.31	-2.34
